# Reference: PubChem BioAssay
# Experiments:
# [1] = tested on: Human papillomavirus type 1a protein E7 (residues 44-93); assay: small molecules binding HPV E7 44-93 – biochemical, small-molecule microarray, residues 44-93, 635 nm fluorescence, primary screen (AID 1108); details: fluorescence 635 nm, higher = more signal;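 also: E7 fragment applied at 1 µg/mL in TBST for 1 h at 4 C; score combines spot fluorescence with its signal to noise ratio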
# [2] = hepatitis C replication reporter changes, two-sided – Huh7 cells, luciferase reporter, HCV replication inhibitor project, primary screen (AID 1109); details: Huh7 HCV replicon luciferase reporter, 48 h; higher = more signal;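 also: huh7 hepatoma cells harbouring a luciferase neomycin HCV replicon reporter; luciferase luminescence as measure of HCV replicon replication; test concentration not given here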
# [3] = biological target: Left-right determination factor 2 (Homo sapiens) (UniProt O00292); assay: small molecules binding LEFTY2 protein – biochemical, small-molecule microarray, 635 nm fluorescence scan, primary screen (AID 1110); details: higher = more signal
# Left-right determination factor 2 (Homo sapiens), sequence (O00292 whole entry, looked up): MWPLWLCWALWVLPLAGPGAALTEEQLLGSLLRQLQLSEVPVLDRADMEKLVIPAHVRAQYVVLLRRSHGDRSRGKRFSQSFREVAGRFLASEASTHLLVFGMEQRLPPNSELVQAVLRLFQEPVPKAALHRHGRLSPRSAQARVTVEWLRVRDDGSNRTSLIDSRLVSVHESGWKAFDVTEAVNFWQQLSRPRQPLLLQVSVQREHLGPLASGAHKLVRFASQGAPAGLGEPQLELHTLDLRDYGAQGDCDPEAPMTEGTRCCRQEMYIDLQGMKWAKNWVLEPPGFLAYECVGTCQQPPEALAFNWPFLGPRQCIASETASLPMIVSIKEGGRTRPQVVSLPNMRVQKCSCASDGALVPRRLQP
# [4] = biological target: Calmodulin-1 (Homo sapiens) (UniProt P0DP23); assay: small molecules binding calmodulin-1 with EGTA – biochemical, small-molecule microarray, Cy5-labelled CALM1, profiling panel (AID 1111); details: Cy5-CALM1 binding fluorescence, higher = more signal;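 also: labelled calmodulin applied in Tris saline Tween buffer holding calcium plus EGTA and DTT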
# [5] = biological target: Calmodulin-1 (Homo sapiens) (UniProt P0DP23); assay: small molecules binding Ca-loaded calmodulin-1 – biochemical, small-molecule microarray, Cy5-labelled CALM1, plus calcium, artefact control for SMM control-protein annotation, profiling panel (AID 1112); details: Cy5-CALM1 binding fluorescence, higher = more signal;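 also: score merges spot fluorescence with signal to noise from triplicate slides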
# [6] = probe aWnt5a binding to arrayed compounds – biochemical, biotinylated probe, 635/667 nm fluorescence, primary screen (AID 1113); details: small-molecule microarray, higher = more signal;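 also: score merges 667 nm fluorescence intensity with signal-to-noise per printed feature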
# [7] = probe aShh binding to arrayed compounds – biochemical, biotinylated probe, 635/667 nm fluorescence, primary screen (AID 1114); details: small-molecule microarray, higher = more signal;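 also: probe is biotin-labelled aShh protein from a stem cell growth factor screen; measures binding of labelled protein to compounds printed on the slide; score merges feature fluorescence at 667 nm with signal-to-noise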
# [8] = probe aNog binding to arrayed compounds – biochemical, biotinylated probe, 635/667 nm fluorescence, primary screen (AID 1115); details: small-molecule microarray, higher = more signal;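 also: probe is biotinylated aNog protein used at 0.15 µg/mL for 1 h at 4 C; z-score combines 667 nm fluorescence of each spot with its signal to noise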
# [9] = biological target: Torsin-1A-interacting protein 1 (Homo sapiens) (UniProt Q5JTV8); assay: compound microarray binding of lysate hLAP1 – cell lysate, small-molecule microarray, COS7 lysate, 635/667 nm fluorescence, primary screen (AID 1116); details: 635 nm fluorescence, higher = more signal
# Torsin-1A-interacting protein 1 (Homo sapiens), sequence (Q5JTV8 whole entry, looked up): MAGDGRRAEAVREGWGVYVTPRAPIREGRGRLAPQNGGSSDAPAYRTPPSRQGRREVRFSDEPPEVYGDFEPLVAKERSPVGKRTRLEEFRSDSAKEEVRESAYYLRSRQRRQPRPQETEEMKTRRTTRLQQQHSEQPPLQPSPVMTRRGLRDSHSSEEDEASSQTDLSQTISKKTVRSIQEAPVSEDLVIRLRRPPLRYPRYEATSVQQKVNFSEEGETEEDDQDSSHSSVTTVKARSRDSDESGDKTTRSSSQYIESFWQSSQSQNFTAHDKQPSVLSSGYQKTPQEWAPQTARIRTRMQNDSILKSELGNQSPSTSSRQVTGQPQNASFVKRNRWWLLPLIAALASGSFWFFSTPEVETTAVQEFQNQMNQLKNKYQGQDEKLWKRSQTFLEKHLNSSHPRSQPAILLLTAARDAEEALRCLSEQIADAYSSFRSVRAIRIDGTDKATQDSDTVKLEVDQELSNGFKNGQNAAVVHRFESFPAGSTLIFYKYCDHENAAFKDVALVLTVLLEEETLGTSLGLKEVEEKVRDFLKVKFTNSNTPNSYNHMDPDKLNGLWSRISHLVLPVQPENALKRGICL
# [10] = biological target: Alpha-bungarotoxin (Bungarus multicinctus) (UniProt P60615); assay: compounds binding labelled alpha-BTX control protein – biochemical, small-molecule microarray, Alexa647 label, 635/667 nm fluorescence, artefact control for SMM control protein annotation, profiling panel (AID 1117); details: alpha-BTX-A647 binding fluorescence, higher = more signal
# Alpha-bungarotoxin (Bungarus multicinctus), sequence (P60615 whole entry, looked up): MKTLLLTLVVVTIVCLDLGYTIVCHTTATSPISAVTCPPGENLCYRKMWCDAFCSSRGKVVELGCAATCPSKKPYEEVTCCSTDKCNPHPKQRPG
Compound,composite z-score [1],z-score [2],composite z-score [3],composite z-score [4],composite z-score [5],composite z-score [6],composite z-score [7],composite z-score [8],composite z-score [9],composite z-score [10]
CCCN1C(=O)[C@@]2(CCC(=O)OC(C)(C)C)N=C(c3ccc(OCCCO)cc3)O[C@H]2c2ccccc21,1.11,-2.75,0.163,0.786,-0.38,0.0044,-0.0866,-0.0875,0.816,0.285
O=C1C2C=CC(C(O)c3ccc(-c4ccccc4)s3)N(n3cnnc3)C2C(=O)N1Cc1ccccc1 (stereo not given),0.423,-0.602,-0.253,-0.164,-0.377,-0.096,0.0062,0.141,0.585,0.399
C=C(COC)C(=O)CC[C@H](OC(C)=O)c1cccc(OCCO)c1,-0.76,-0.574,-0.729,-0.779,-0.773,-0.124,0.111,-0.0428,0.8,1.24
CCOC(=O)C[C@H]1[C@H](OC(=O)c2ccccc2-c2ccccc2)[C@@H](NC(=O)Cc2ccc(OC)cc2)c2cc(OCCCO)ccc2N1C(=O)c1ccccc1,0.0712,-2.08,-0.3,-0.0521,-0.317,-0.0519,-0.327,-0.443,0.246,-0.0826
C=CC[C@@]1(C(=O)NCC(O)CO)N=C(c2ccc(OCCCO)cc2)O[C@@H]1c1ccccc1N=[N+]=[N-] (stereo not given in full),1.49,-0.747,-0.709,1.61,0.643,-0.0846,0.0062,1.39,2.06,1.12
O=C(CS)NCCCCCCNC(=O)[C@@H]1C[C@@H]2C(=O)N3CCC[C@H]3C(=O)N2[C@@H]1c1ccc(O)cc1,1.41,-0.695,-0.793,0.347,0.0689,0.0868,-0.0146,-0.264,1.35,0.139
CC(C)NC(=O)[C@@]1(Cc2ccccc2I)c2ccccc2C(=O)N(Cc2ccccc2)[C@H]1c1ccc(CO)cc1,0.997,-1.09,0.337,0.447,-0.726,0.0438,-0.0503,-0.422,0.568,1.4
COc1ccc(C(=O)Nc2cccc(CN3C(=O)[C@@]4(O[C@@H](CCn5cc(CCO)nn5)[C@H]([Si](C)(C)c5ccc(OC)cc5)[C@H]4C)c4ccccc43)c2)cc1,1.37,-5.15,0.714,0.468,0.308,-0.0403,0.13,0.153,0.602,1.6
O=c1oc(-c2ccccc2)nc2cc(Br)ccc12,0.55,-1.04,0.69,-0.0114,-0.427,-0.117,-0.221,-0.221,0.503,0.318
COC(=O)c1ccc(C(O)C2C=CC3C(=O)N(C)C(=O)C3N2NC(=O)OC(C)(C)C)o1 (stereo not given),0.703,-0.104,0.432,0.81,-0.493,0.112,-0.0904,0.672,2.02,0.977
COc1cc(CO)ccc1OC(C)=O,0.464,-0.147,0.388,0.0543,-0.267,0.127,0.0815,-0.0615,0.47,0.298
CCOC(=O)C1=CCC(c2ccc(C#N)cc2)N(S(=O)(=O)c2ccc(C)cc2)C1 (stereo not given),-0.437,-2.66,0.47,2.02,0.536,-0.117,0.109,-0.557,0.479,2.25
O=C(OCCF)C1=CCC(c2cccc(Cl)c2)O1 (stereo not given),0.628,-0.0162,0.15,0.0307,0.164,-0.169,-0.0769,-0.0784,1.53,0.775
C=C[C@H](COC(C)=O)N(Cc1ccc(OC(C)=O)c(OC)c1)S(=O)(=O)c1ccc(Br)cc1,1.29,-0.0847,0.461,1.05,0.267,0.0479,-0.291,-0.407,0.788,0.998
CS(=O)(=O)CCOC(=O)C1=CC(CCCO)=CC(c2cccs2)N(Cc2cc3c(cc2Br)OCO3)C=C1C(=O)OCCS(C)(=O)=O (stereo not given),1.27,-1.22,0.858,1.29,0.671,0.0968,0.0639,-0.261,0.955,1.8
O=C(CS)NCCCCCCNC(=O)[C@H]1C[C@H]2C(=O)NCC(=O)N2[C@H]1c1ccc(O)cc1,-0.175,-0.344,-0.571,-0.156,0.802,-0.171,-0.286,-0.379,-0.633,0.136
C=CCN1C(=O)[C@]2(O[C@H](CCO)[C@@H]([Si](C)(C)c3ccc(OC)cc3)[C@@H]2C)c2cc(NC(=O)[C@H](C)O)ccc21,0.942,-4.97,0.0707,0.737,-0.217,-0.0799,0.13,-0.204,0.925,0.69
COc1ccc(C#Cc2ccc3c(c2)[C@]2(C(=O)N3)[C@H](c3ccc(O)cc3)N3[C@H](c4ccccc4)[C@H](c4ccccc4)OC(=O)[C@H]3[C@@H]2C(=O)N2CCCCCCC2)cc1,1.33,-1.01,1.07,2.7,1.41,0.754,2.15,2.75,4.61,1.83
